The full list was thinned out, with hits kept by preference.
TTR transcr act – activators of transthyretin transcription; SH-SY5Y TTR promoter Gaussia luciferase, luminescence; 100% = recombinant luciferase protein wells; activation, % at 16.7 µM; 92,000 tested, 1.3% active;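 active means activation above the mean of all tested compounds plus 3 SD, cut at about 9.5% in these data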;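 further: cells exposed to compounds for one day before reading; 0% = median of all test compound wells on the plate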
TTR inh HuH7 – counter-screen for TTR activators: TTR transcription inhibitors in HuH7 cells. shares compounds with TTR transcr act. HuH7 TTR promoter-Gaussia luciferase reporter, luminescence. inhibition, % at 16.7 µM. 1,100 tested, 4% active;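 active means average inhibition above the solvent-only control wells' mean plus 3 SD, cut at about 15% in these data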;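 further: 0% = cells with DMSO only and 100% = cells with inhibitor control FD; inhibitors lower well luminescence so higher value means more inhibition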
TTR up confirm – human TTR transcription activation, confirmation | shares compounds with TTR transcr act | SHSY5Y TTR promoter Gaussia luciferase, luminescence; 100% = purified Lucia enzyme wells, no cells | activation, % at 16.7 µM | 1,100 tested, under 10 active;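 active means mean activation above a set limit taken from the earlier primary screen, cut at about 11% in these data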;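 further: 0% = DMSO-treated cells and 100% = recombinant Lucia luciferase without cells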
Numbers without * were called inactive.

SMILES	TTR transcr act	others
CN(C)S(=O)(=O)c1cccc(NC(=O)CSc2nncn2C)c1	12*	TTR inh HuH7=-6;TTR up confirm=5
CCN(CC)C(=O)[C@H]1CC(CC(=O)NCc2ccco2)C(=O)N2CCc3c([nH]c4ccc(OC)cc34)[C@]12C (stereo not given in full)	6
COc1cc2c(cc1NC(=O)c1cc(-c3ccncc3)nc3ccccc13)oc1ccccc12	15*	TTR inh HuH7=4;TTR up confirm=-1
O=C(O)c1ccccc1Nc1ccc([N+](=O)[O-])cc1C(=O)O	1
COC(=O)[C@@]1(C(C)C)N=C(c2cc(OC)c(OC)c(OC)c2)[C@]2(O1)C(=O)Nc1ccc(F)cc12	5
C/C(=N\OC(=O)c1ccc(F)cc1)c1ccc(F)c(F)c1	0
O=c1oc(C2(O)CCCCC2)cc2ccc(/C=C/c3ccc(F)cc3)cc12	-6
CCc1ccc(/C=C2\SC(=S)N(CCCC(=O)N3CCCC3)C2=O)cc1	0
CC1(C)OC2OC(COC(=O)c3ccc([N+](=O)[O-])cc3)C3OC(C)(C)OC3C2O1 (stereo not given)	0
CC1CCN(c2ncccc2C(=O)O)CC1	2
COc1ccc(C2CC(=O)C3=C(C2)NC(C)=C(C#N)C3c2ccc(N(C)C)cc2)cc1 (stereo not given)	-2
Cc1cccc(C(=O)Nc2onc(C)c2C#N)c1	5
COc1ccc(S(=O)(=O)NCC(=O)N(CC(=O)NCc2ccco2)Cc2ccccc2)cc1	0
CCc1ccc(Nc2nc(C)cc(C)c2C(N)=O)cc1	1
O=c1cc(N2CCN(c3ccnc4cc(Cl)ccc34)CC2)[nH]c(=O)n1C1CCCCC1	2
COc1cccc2cc(C(C)N(CCCN3CCOCC3)C(=S)Nc3ccccc3C)oc12 (stereo not given)	14*	TTR inh HuH7=-6;TTR up confirm=-1
CCCCn1c(N)c(N(CC(C)C)C(=O)C2CC(=O)N(c3ccc(C)cc3)C2)c(=O)[nH]c1=O (stereo not given)	0
CCC[C@H]1[C@@H](N)CC[C@@]23CCCN2C(=O)CCC[C@@H]13	2
CCOc1ccc(-n2c(SCC(=O)Nc3ccc4c(c3)OCCO4)nc3c(c2=O)SCC3)cc1	0
CC(C)n1c(=O)c2ccccc2n1Cc1cn(CCc2c[nH]c3ccccc23)nn1	2
COc1ccc(C2=NN(CN3C(=O)C(=O)c4ccccc43)C(c3ccc(OC)cc3)C2)cc1 (stereo not given)	0
COC(=O)Cn1c2ccccc2c(=O)n1C(C)C	0
CCOC(=O)C1(C)CCCCCN1C(=O)/C=C/c1ccccc1 (stereo not given)	-1
Cc1cc(O)c2c(C)c(CC(=O)N3CCN(C(=O)C4COc5ccccc5O4)CC3)c(=O)oc2c1 (stereo not given)	9.8*	TTR inh HuH7=10;TTR up confirm=-1
CC(=O)Nc1cccc(-c2csc(N)n2)c1	9.7*	TTR inh HuH7=-13;TTR up confirm=0
SMILES	TTR transcr act	others
CCCCSc1cc(=O)n(-c2ccccc2)nc1C(=O)OCC	10*	TTR inh HuH7=2;TTR up confirm=-1
COc1ccc(-n2c(C)cc(C(=O)COC(=O)c3cc(NC(=O)c4cccs4)c(OC)c(OC)c3)c2C)cc1	9.8*	TTR inh HuH7=-12;TTR up confirm=0
C[C@@H]1CCN(C2CC2)S(=O)(=O)c2c(cccc2N2CCC[C@H]2C)O1	-1
CCC(C)c1c(NS(=O)(=O)c2ccc(C)cc2)o[nH]c1=O (stereo not given)	-5
O=C1OCC(O)=C1Cc1ccccc1	5
COc1cc2nncc(SC)c2cc1OC	-1
O=C(C[C@H]1C/C=C\C[C@@H](Cc2ccc(F)cc2)C(=O)OC[C@@H]2CCCN2C1=O)NCCO	0
COc1ccc(Cn2cc(Cn3c4ccccc4c(=O)n3C(C)C)nn2)cc1	16*	TTR inh HuH7=-9;TTR up confirm=-1
COC(=O)CCCC[C@@H]1O[C@H](CCc2ccccc2)Cc2[nH]c(=S)[nH]c(=O)c21	5
CN(CCc1ccccc1)C(=O)c1ccc(NC(=O)Cc2cccc(NC(=O)C3CCN(C(=O)C4CCCCC4)CC3)c2)cc1	11*	TTR inh HuH7=-14;TTR up confirm=1
O=C(NCC1CC1)c1ccc(Nc2nc3ccc(Br)cc3[nH]2)cc1	34*	TTR inh HuH7=1;TTR up confirm=-1
CC(C)N1CCCCC(NC(=O)c2ccc(Br)cc2)C1=O (stereo not given)	2
CCN(c1ccccc1)S(=O)(=O)c1ccc(F)cc1	1
COC(=O)[C@]12C[C@H](CC(=O)NCCC(C)C)C(=O)N(Cc3cccc4ccccc34)C1=C[C@H](C1CCCC1)O[C@@H]2C	0
CC(C)C[C@H](NC1(C(=O)NC2CCCCC2)CCN(C(=O)OC(C)(C)C)CC1)C(=O)NCCc1c[nH]c2ccccc12	7
O=C1[C@H]2[C@@H](c3ccc(F)cc3)N3C(=O)N(c4cccc(Br)c4)C(=O)[C@@]3(Cc3ccccc3)[C@H]2C(=O)N1C1CCCCC1	2
CC1CCN(CC(=O)NCCc2ccc(F)cc2)CC1	-1
Cc1cccc(-c2nc(CSc3nc4c(c(=O)[nH]3)CCC4)c(C)o2)c1	1
CCCCn1c(N)c(N(CC(C)C)C(=O)CN2C(=O)NC3(CC(C)CC(C)(C)C3)C2=O)c(=O)[nH]c1=O (stereo not given)	11*	TTR inh HuH7=-3;TTR up confirm=0
CC(CNCCCn1cnc2c(OCc3ccccc3)ncnc21)c1ccccc1 (stereo not given)	0
C[C@H]1[C@@H](NS(=O)(=O)c2ccccc2[N+](=O)[O-])CC[C@@]23CCCN2C(=O)CCC[C@@H]13	-1
CCCCc1ccc(NC(=S)N2CCN(C)CC2)cc1	7
COC(=O)c1ccc(C(=O)OC)c(NC(=S)N2CCN(c3cccc(Cl)c3)CC2)c1	1
Nc1ncnc(N2CCOCC2)c1N	0
Cn1nnc(NC(=S)NC(=O)/C=C/c2ccco2)n1	8
SMILES	TTR transcr act	others
Oc1ccc(Nc2ncnc3c2oc2ccccc23)cc1	0
CCN(CC)C(=O)c1nc[nH]c1C(=O)N1CCc2ccccc2C1	-3
COC(=O)[C@]12C[C@H](CC(=O)NCc3cccc(C(F)(F)F)c3)C(=O)N(Cc3ccc(Cl)cc3Cl)C1=C[C@H](C1CCCC1)O[C@@H]2C	0
O=[N+]([O-])c1ccccc1S(=O)(=O)N1CCN(c2ccccn2)CC1	-2
COC(=O)[C@]12C[C@H](CC(=O)NCC34CC5CC(CC(C5)C3)C4)C(=O)N(CCC3=CCCCC3)C1=C[C@H](C1CCCC1)O[C@@H]2C	1
COC(=O)[C@]1(C)CN(C(=O)OC(C)(C)C)C2=C1C(=O)C[C@](C)(C(=O)OC(C)(C)C)C2	0
Cc1c(N(C(=O)Cc2cccs2)C2(C(=O)NC3CCCC3)CCCCC2)c(=O)n(-c2ccccc2)n1C	0
COCC1=C(C(=O)OC)C(c2cccs2)n2ncnc2N1 (stereo not given)	0
O=C1OCc2ccc(NC(=O)c3c(F)cccc3Cl)cc21	0
C[N+](C)(C)CCCNC(=O)c1ccc(/C=N/O)nc1	20*	TTR inh HuH7=-7;TTR up confirm=1
COC(=O)c1cn(NC(=O)/C=C/c2cc(OC)ccc2OC)c(=O)c2ccccc12	0
CCC(CC)C(=O)N1CC(=O)Nc2ccc(F)cc2C1c1ccc(F)cc1 (stereo not given)	1
CCC(=O)N(c1ccccc1)C1CCN(C(=O)C(Cc2ccccc2)NC(C)=O)CC1 (stereo not given)	-1
CCCCCCCCN1C(=O)[C@@H](CC(=O)NCCCOC)C[C@@]2(C(=O)OC)C1=C[C@H](C(C)C)O[C@@H]2C1CC1	-1
CCOc1ccc(C(=O)NCC2CCN(CC3CCCCC3)CC2)cc1	0
